Experimental data as given in the supplement of paper PMC7261846.
Counter-ions that a name gives are not always drawn. ± gives the uncertainty stated by the source.

System: Candida albicans SNY425 biofilm
Test: biofilm OD600 with compound plus antifungal (OD600 (absorbance)); higher = more biofilm remaining
[1] = assay detail: disruption of 24-h mature biofilm (compound + antifungal for a second 24 h)
[2] = assay detail: sustained inhibition (compound + antifungal during 90-min adherence and 24-h growth)

| Compound | biofilm OD600 [1] | biofilm OD600 [2] |
| --- | --- | --- |
| CC[C@H](C)[C@H](N)C(=O)N1CCSC1 [P32/98 hemifumarate salt] + OC(Cn1cncn1)(Cn1cncn1)c1ccc(F)cc1F [fluconazole] (first compound 12.5 µM) | 0.249 ± 0.0087 | 0.128 ± 0.0045 |
| O=C[C@@H]1CCCN1C(=O)[C@@H]1CCCN1C(=O)OCc1ccccc1 [Z-Prolyl-prolinal] + CC[C@H](C)C[C@H](C)CCCCCCCCC(=O)N[C@H]1C[C@@H](O)[C@@H](NCCN)NC(=O)[C@@H]2[C@@H](O)CCN2C(=O)[C@H]([C@H](O)CCN)NC(=O)[C@H]([C@H](O)[C@@H](O)c2ccc(O)cc2)NC(=O)[C@@H]2C[C@@H](O)CN2C(=O)[C@H]([C@@H](C)O)NC1=O [caspofungin] (first compound 12.5 µM) | 0.261 ± 0.0097 | 0.153 ± 0.0098 |
| CC(C)CN(C[C@@H](O)[C@H](Cc1ccccc1)NC(=O)O[C@H]1CCOC1)S(=O)(=O)c1ccc(N)cc1 [amprenavir] + C[C@@H]1[C@H](O)[C@@H](C)/C=C/C=C/C=C/C=C/C=C/C=C/C=C/[C@H](O[C@@H]2O[C@H](C)[C@@H](O)[C@H](N)[C@@H]2O)C[C@@H]2O[C@](O)(C[C@@H](O)C[C@@H](O)[C@H](O)CC[C@@H](O)C[C@@H](O)CC(=O)O[C@H]1C)C[C@H](O)[C@H]2C(=O)O [amphotericin B] (first compound 12.5 µM) | 0.283 ± 0.009 | 0.232 ± 0.011 |
| CCCC[C@@H](C=O)NC(=O)[C@H](CC(C)C)NC(=O)OCc1ccccc1 [Calpeptin] + CC[C@H](C)C[C@H](C)CCCCCCCCC(=O)N[C@H]1C[C@@H](O)[C@@H](NCCN)NC(=O)[C@@H]2[C@@H](O)CCN2C(=O)[C@H]([C@H](O)CCN)NC(=O)[C@H]([C@H](O)[C@@H](O)c2ccc(O)cc2)NC(=O)[C@@H]2C[C@@H](O)CN2C(=O)[C@H]([C@@H](C)O)NC1=O [caspofungin] (first compound 12.5 µM) | 0.263 ± 0.0082 | 0.174 ± 0.0085 |
| O=c1oc(Cl)c(Cl)c2ccccc12 [3,4-Dichloroisocoumarin] + C[C@@H]1[C@H](O)[C@@H](C)/C=C/C=C/C=C/C=C/C=C/C=C/C=C/[C@H](O[C@@H]2O[C@H](C)[C@@H](O)[C@H](N)[C@@H]2O)C[C@@H]2O[C@](O)(C[C@@H](O)C[C@@H](O)[C@H](O)CC[C@@H](O)C[C@@H](O)CC(=O)O[C@H]1C)C[C@H](O)[C@H]2C(=O)O [amphotericin B] (first compound 12.5 µM) | 0.252 ± 0.013 | 0.196 ± 0.0087 |
| CC[C@H](C)[C@H](N)C(=O)N1CCSC1 [P32/98 hemifumarate salt] + CC[C@H](C)C[C@H](C)CCCCCCCCC(=O)N[C@H]1C[C@@H](O)[C@@H](NCCN)NC(=O)[C@@H]2[C@@H](O)CCN2C(=O)[C@H]([C@H](O)CCN)NC(=O)[C@H]([C@H](O)[C@@H](O)c2ccc(O)cc2)NC(=O)[C@@H]2C[C@@H](O)CN2C(=O)[C@H]([C@@H](C)O)NC1=O [caspofungin] (first compound 12.5 µM) | 0.254 ± 0.0085 | 0.171 ± 0.0047 |
| COC(=O)C[C@H](NC(=O)[C@H](C)NC(=O)[C@@H](NC(=O)OCc1ccccc1)C(C)C)C(=O)CF + C[C@@H]1[C@H](O)[C@@H](C)/C=C/C=C/C=C/C=C/C=C/C=C/C=C/[C@H](O[C@@H]2O[C@H](C)[C@@H](O)[C@H](N)[C@@H]2O)C[C@@H]2O[C@](O)(C[C@@H](O)C[C@@H](O)[C@H](O)CC[C@@H](O)C[C@@H](O)CC(=O)O[C@H]1C)C[C@H](O)[C@H]2C(=O)O [amphotericin B] (first compound 12.5 µM) | 0.296 ± 0.013 | 0.184 ± 0.011 |
| CCOC(=O)c1ccc(OC(=O)CCCCCNC(=N)N)cc1 [Gabexate mesylate] + OC(Cn1cncn1)(Cn1cncn1)c1ccc(F)cc1F [fluconazole] (first compound 12.5 µM) | 0.267 ± 0.013 | 0.116 ± 0.0062 |
| CC(C)C[C@H](NP(=O)(O)O[C@@H]1O[C@@H](C)[C@H](O)[C@@H](O)[C@H]1O)C(=O)N[C@@H](Cc1c[nH]c2ccccc12)C(=O)O [Phosphoramidon] + C[C@@H]1[C@H](O)[C@@H](C)/C=C/C=C/C=C/C=C/C=C/C=C/C=C/[C@H](O[C@@H]2O[C@H](C)[C@@H](O)[C@H](N)[C@@H]2O)C[C@@H]2O[C@](O)(C[C@@H](O)C[C@@H](O)[C@H](O)CC[C@@H](O)C[C@@H](O)CC(=O)O[C@H]1C)C[C@H](O)[C@H]2C(=O)O [amphotericin B] (first compound 12.5 µM) | 0.28 ± 0.0089 | 0.211 ± 0.0094 |
